HttQ103 aggreg: mutant huntingtin aggregation inhibition; PC12 HttQ103-GFP aggregates, Acumen cytometry, 40 h; Potency, µM (doses to about 46.1 µM), most hits filed as inhibitors; 1.1% of 220,000 active; AID 1688; active = well fitted curve in the direction sought with a large enough effect; inconclusive = small, poorly fitted or top-dose-only effect, or another doubt; inactive = no such curve, though single readings can be large; an effect the other way counts as inactive or inconclusive; also: nearly all actives have a fitted effect of over 60% in size
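PC12 cells with ecdysone-inducible HTT exon1 Q103-GFP, induced by 100 nM tebufenozide, given compounds in a concentration series. GFP aggregates (1–25 um, 6 SD above background) counted in lysates by laser-scanning cytometry, 488 nm excitation.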
KDM4E inh: blocks human JMJD2E demethylase activity | B2RXH2 | Potency, µM (highest dose often 57.1 µM), actives largely listed as inhibitors | 1.6% of 230,000 active | JMJD2E catalytic domain, FDH-coupled NADH fluorescence (FDH is formaldehyde dehydrogenase) | AID 2147; also: nearly all actives have a fitted effect of over 50% in size
HTT ATP protect: cytoprotection in Huntington HTT-Q103 PC12 cell model; PC12 HTT-Q103 induced, cytoprotection, ATP luminescence, 40 h; Potency, µM (top dose mostly 56.4 µM), hits mostly activators; 0.14% of 230,000 active; active = well fitted curve in the direction sought with a large enough effect; inconclusive = small, poorly fitted or top-dose-only effect, or another doubt; inactive = no such curve, though single readings can be large; an effect the other way counts as inactive or inconclusive; also: nearly all actives have a fitted effect of over 45% in size
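PC12 cells with ecdysone-inducible HTT exon 1 Q103-GFP, induced with 100 nM tebufenozide and co-treated with library compounds in a dose series (1536-well, 1500 cells/well). Cytoprotection read as ATP content by ATPlite luminescence.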
HPGD block: inhibitors of human 15-hydroxyprostaglandin dehydrogenase (HPGD); P15428; purified HPGD, NADH fluorescence kinetic, PGE2 substrate; Potency, µM, usual class: inhibitors; 4.3% of 150,000 active; AID 894
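20 nM HPGD preincubated 15 min at room temperature with compound in 50 mM Tris-HCl pH 8, 0.01% Tween 20. Started with 1 mM NAD+ and 30 uM prostaglandin E2; NADH fluorescence (360/450 nm) read 5 times over 30-s intervals, last minus first.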
Lamin A splicing: modulators of lamin A splicing; 0.01% of 200,000 active; Potency, µM (top dose mostly 46.1 µM), hits mostly inhibitors; HeLa LMNA splicing GFP/RFP minigene ratio, 48 h; active = well fitted inhibition curve with a large enough effect in the signal ratio, with a control signal flat, not every such curve was filed as active; inconclusive = small, poorly fitted or top-dose-only effect, or effect the other way, or a change in a side signal; the % refers to the signal ratio
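Read-out is the ratio of GFP to DsRed2 object intensity, acquired by 488 nm laser-scanning cytometry on HeLa lamin A-EGFP minigene reporter cells. Compound incubation 48 hrs at 37 °C in Opti-MEM with 2% FBS; DMSO 0.5% final.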
ALDH1A1 block: ALDH1A1 (human) enzyme inhibition. P00352. Purified ALDH1A1, NADH fluorescence, propionaldehyde substrate. Potency, µM (top dose mostly 75.3 µM), hits mostly inhibitors. 7.3% of 220,000 active. AID 1030
Target sequence (P00352 whole entry, looked up): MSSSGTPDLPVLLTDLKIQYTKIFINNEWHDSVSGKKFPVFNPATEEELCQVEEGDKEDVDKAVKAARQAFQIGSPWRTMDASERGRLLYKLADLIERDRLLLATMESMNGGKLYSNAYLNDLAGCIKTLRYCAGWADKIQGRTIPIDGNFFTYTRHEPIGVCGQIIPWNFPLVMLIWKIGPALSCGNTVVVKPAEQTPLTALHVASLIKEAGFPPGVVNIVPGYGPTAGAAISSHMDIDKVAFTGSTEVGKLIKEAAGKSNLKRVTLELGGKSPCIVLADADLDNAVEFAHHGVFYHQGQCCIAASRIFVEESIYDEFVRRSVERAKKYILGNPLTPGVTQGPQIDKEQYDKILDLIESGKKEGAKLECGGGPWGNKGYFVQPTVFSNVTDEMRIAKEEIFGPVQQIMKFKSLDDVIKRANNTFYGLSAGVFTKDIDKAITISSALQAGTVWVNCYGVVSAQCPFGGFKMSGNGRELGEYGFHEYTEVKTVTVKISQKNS
Numbers stand for hits; [ ] = remark or other dose. Only some compounds are listed: those with a hit (about 9.2% of all), similar ones and a draw of the others. Unless noted, calls follow the shape of the dose curve; as a rule, active = well fitted inhibition curve with a large enough effect (not every such curve was filed as active); inconclusive = small, poorly fitted or top-dose-only effect, or another doubt; inactive = no such curve, though single readings can be large or run the other way.

`O=C(COc1ccc(Cl)cc1Br)N1CCN(c2ccccc2)CC1` gave HttQ103 aggreg inactive, KDM4E inh inactive, HTT ATP protect inactive, HPGD block inactive, Lamin A splicing inconclusive and ALDH1A1 block inactive.
Screening CCN(CC)CCCC(C)n1c(-c2ccccc2)nc2c(NCCOC)nc(C)nc21 (configuration not stated) returned KDM4E inh inconclusive, HTT ATP protect inactive, HPGD block inconclusive and ALDH1A1 block inconclusive.
Clc1ccc(CN2CCCN(Cc3ccc(Cl)cc3)C2c2cc3ccccc3c3ccccc23)cc1 was read as HTT ATP protect inactive[10 µM], HPGD block inactive and ALDH1A1 block inactive[13.5 µM].
For Cc1sc2nc(CSCC(=O)Nc3ccc(OC(F)F)cc3)[nH]c(=O)c2c1C the results were HttQ103 aggreg inactive, KDM4E inh inactive, HTT ATP protect inactive[10 µM] and ALDH1A1 block 40µM.
O=C(CSc1nc2ccccc2c(=O)n1-c1ccc(SC(F)F)cc1)Nc1ccc(N2CCOCC2)cc1 was read as HttQ103 aggreg inactive[9.22 µM], KDM4E inh inconclusive, HTT ATP protect inactive and ALDH1A1 block 10µM.
NNC(=O)c1cnn(-c2ccccc2)c1-n1cccc1 was read as HttQ103 aggreg inactive, KDM4E inh inactive, HTT ATP protect inactive, Lamin A splicing inconclusive and ALDH1A1 block 0.71µM.
For COC(=O)[C@H]1C[C@@H]1[C@H](NC(=O)c1ccccc1)c1ccccc1 the results were HttQ103 aggreg inactive, KDM4E inh inactive, HTT ATP protect inactive, HPGD block inactive, Lamin A splicing inactive and ALDH1A1 block 8.9µM.
Screening S=c1[nH]nc(-c2ccccn2)n1/N=C/c1cccc2ccccc12 returned HttQ103 aggreg inactive, KDM4E inh inconclusive, HTT ATP protect inactive[10 µM], HPGD block 3.5µM, Lamin A splicing inactive and ALDH1A1 block inconclusive.
CCn1c(=O)c([N+](=O)[O-])c(Cl)c2ccccc21 was read as HttQ103 aggreg inconclusive, KDM4E inh inactive, HTT ATP protect inactive[10 µM], Lamin A splicing inconclusive and ALDH1A1 block inconclusive.
For COCCn1c(=NC(=O)c2ccc(S(=O)(=O)N3CCc4ccccc4C3)cc2)sc2cc(S(N)(=O)=O)ccc21 the results were HttQ103 aggreg inactive, KDM4E inh 3.98µM, HPGD block inconclusive, Lamin A splicing inactive and ALDH1A1 block inconclusive.
Screening Cc1cccc(-c2nc(CSc3nc4c(c(=O)[nH]3)CCC4)c(C)o2)c1 returned HttQ103 aggreg inactive, KDM4E inh inactive, HPGD block 2.8µM, Lamin A splicing inconclusive and ALDH1A1 block inactive.
For CC(C)OC(=S)N/C(=N\S(=O)(=O)c1ccccc1)c1ccccc1 the results were HttQ103 aggreg inactive, KDM4E inh inactive, HTT ATP protect inactive[10 µM], HPGD block inconclusive, Lamin A splicing inactive and ALDH1A1 block 11.2µM.
`Cc1nonc1OCCNc1ccc([N+](=O)[O-])cc1[N+](=O)[O-]` gave HttQ103 aggreg inactive, KDM4E inh inactive, HTT ATP protect inactive[10 µM], HPGD block inactive, Lamin A splicing inconclusive and ALDH1A1 block inactive.
Screening Cc1ccc2cc(C(c3nnnn3CC3CCCO3)N3CCc4ccccc4C3)c(=O)[nH]c2c1 (configuration not stated) returned HttQ103 aggreg inactive, KDM4E inh inconclusive, HTT ATP protect inactive[10 µM], HPGD block inconclusive, Lamin A splicing inactive and ALDH1A1 block 18µM.
Cc1ccc(S(=O)(=O)Nc2ccccc2-c2ccccc2NS(=O)(=O)c2ccc(C)cc2)cc1 was read as HttQ103 aggreg inactive, KDM4E inh inactive, HTT ATP protect inactive, HPGD block inactive, Lamin A splicing inconclusive and ALDH1A1 block inactive.
COc1ccc(C)cc1-n1nnnc1SCC(=O)c1ccc2c(c1)OCCO2 was read as HttQ103 aggreg inactive, KDM4E inh inactive, HTT ATP protect inactive, HPGD block inactive, Lamin A splicing inconclusive and ALDH1A1 block 11.2µM.
For O=C(O)c1ccc(Cl)c(Cl)c1 the results were HTT ATP protect inactive, HPGD block inactive and ALDH1A1 block inactive.
For O=c1c2cc([N+](=O)[O-])ccc2nc(CN2CCN(c3ccccn3)CC2)n1-c1ccccc1F the results were HttQ103 aggreg inactive, KDM4E inh inconclusive, HTT ATP protect inactive and ALDH1A1 block 14µM.
Screening Nc1cnn(Cc2ccc(F)cc2)c1 returned HttQ103 aggreg inactive[9.22 µM], KDM4E inh inactive, HTT ATP protect inactive[10 µM], Lamin A splicing inconclusive and ALDH1A1 block inactive.
`CCCCc1ncc(CN2CCC(CC3CCCCO3)(C(=O)OCC)CC2)[nH]1` (configuration not stated) gave HttQ103 aggreg inactive[9.22 µM], KDM4E inh inactive, HTT ATP protect inactive[10 µM] and ALDH1A1 block inactive.
Screening c1nc(N2CCOCC2)c2cc(-c3ccoc3)ccc2n1 returned HTT ATP protect inactive, Lamin A splicing inconclusive and ALDH1A1 block 22.4µM.
CC(=O)[C@H]1CC[C@@H]2[C@]1(C)CC=C1[C@@]23C=C[C@]2(C[C@H](O)CC[C@@]12C)[C@H](C(=O)O)[C@@H]3C(=O)O was read as HPGD block inactive and ALDH1A1 block inactive[13.5 µM].
CCOC(=O)C1=C(c2ccccc2)N=C2SCC(=O)N2C1c1ccc2c(c1)OCO2 (configuration not stated) was read as HttQ103 aggreg inactive, KDM4E inh inactive, HTT ATP protect inactive, HPGD block inactive, Lamin A splicing inactive and ALDH1A1 block 13µM.
`N#Cc1cccc(NC(=O)N2CCC3(CC2)CCN(C(=O)c2cccc(F)c2)CC3)c1` gave HTT ATP protect inactive, HPGD block inactive and ALDH1A1 block inactive.
For COc1ccc(S(=O)(=O)NCCS(=O)(=O)N2CCN(c3ccccc3)CC2)cc1OC the results were Lamin A splicing inactive.
`CCSc1ncnc2c1sc1nc3c(cc12)COC(C)(C)C3` gave HttQ103 aggreg inactive, KDM4E inh inactive, HTT ATP protect inactive[10 µM], HPGD block inactive, Lamin A splicing inactive and ALDH1A1 block 0.79µM.
`Oc1ccc(Nc2nc(-c3ccc(O)cc3)cs2)cc1` gave HttQ103 aggreg inconclusive, KDM4E inh inactive, HTT ATP protect inactive[10 µM], HPGD block inconclusive, Lamin A splicing inconclusive and ALDH1A1 block 22µM.
For COCCCn1c(SCC(=O)c2ccccc2)nc2ccccc2c1=O the results were HttQ103 aggreg inactive, KDM4E inh inactive, HTT ATP protect inactive, Lamin A splicing inactive[9.22 µM] and ALDH1A1 block inconclusive.
Screening FC(F)(F)c1cnc(/C=C/Nc2ccccc2Cl)c(Cl)c1 returned HttQ103 aggreg inactive, KDM4E inh inactive, HTT ATP protect inactive, HPGD block inactive, Lamin A splicing inactive and ALDH1A1 block inactive.
For O=C1/C(=C/c2ccccc2)Oc2ccccc21 the results were HTT ATP protect inactive[10 µM] and ALDH1A1 block inactive[13.5 µM].
`CCOC(=O)c1c(N/N=C/c2cccnc2)n[nH]c1C` gave HttQ103 aggreg inactive[9.22 µM], KDM4E inh inactive, HTT ATP protect inactive[10 µM] and ALDH1A1 block inactive.
COC(=O)N1CC=CC1(C)C(=O)NCC1CC1 (configuration not stated) was read as KDM4E inh inactive, HTT ATP protect 12.6µM, HPGD block inactive and ALDH1A1 block inactive.
